# Bioassay records from PubChem.
# UBC9 SUMO inh = SUMOylation inhibition; P63279; HTRF SUMOylation assay, SAE1/SAE2 + UBC9, in vitro; inhibition, % at 35 µM; 290,000 compounds, 0.36% hits; AID 2006; in the data active = inhibition above about 50%, passing the limit was not always enough
# Target sequence (P63279 whole entry, looked up): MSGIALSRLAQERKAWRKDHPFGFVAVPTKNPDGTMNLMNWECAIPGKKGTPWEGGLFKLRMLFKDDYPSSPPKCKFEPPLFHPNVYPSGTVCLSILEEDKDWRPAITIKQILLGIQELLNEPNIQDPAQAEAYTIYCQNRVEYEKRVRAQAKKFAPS
# Cardio protect = modulators protecting cardiomyocytes from myocardial damage. 360,000 compounds, 0.63% hits. H9c2 cardiomyocytes, H2O2 injury protection, ATPLite, 2 h. protection from H2O2 cell death, % at 20 µM;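 active = compounds giving at least 50% protection of heart cells from peroxide-induced death in the single-dose screen, raw or plate-pattern-corrected value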;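 note: 0% = DMSO wells with peroxide and 100% = DMSO wells without peroxide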
# ALR H2O2 inh = human ALR oxidase inhibition via reduced H2O2 | purified ALR, DTT oxidation, H2O2 HRP-luminol luminescence | inhibition, % (concentration not given with the values) | 290,000 compounds, 3.8% hits | AID 485317;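 active = mean replicate inhibition above about 79%, with every replicate also reaching it, limit read from the data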
# Target sequence (P55789 whole entry, looked up): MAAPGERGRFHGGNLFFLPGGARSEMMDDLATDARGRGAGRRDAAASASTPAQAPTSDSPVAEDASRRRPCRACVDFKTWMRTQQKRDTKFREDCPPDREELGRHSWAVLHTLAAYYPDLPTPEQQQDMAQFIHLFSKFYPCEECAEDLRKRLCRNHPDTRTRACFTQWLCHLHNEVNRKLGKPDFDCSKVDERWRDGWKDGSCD
# NTR1 ag = agonists of human neurotensin receptor NTR1 | P30989 | NTR1-U2OS beta-arrestin-GFP spot imaging, agonist mode | activation, % at 20 µM | 330,000 compounds, 0.17% hits;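 active = activation at or above 40% of the spot to cytoplasm intensity ratio, with at least 20 cells analyzed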;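 note: 0% = DMSO without peptide and 100% = 100 nM NTR1 peptide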
# Starred values were filed as active, the others as inactive; . = no result given. In the library only some 3.9% were active in any assay of this set; here they are far more common.
SMILES,UBC9 SUMO inh,Cardio protect,ALR H2O2 inh,NTR1 ag
O=C(NCc1ccc2c(c1)OCO2)c1cc(-c2ccccc2)c(N2CCOCC2)s1,-12.7,-3.4,8.6,1.3
Cc1cc(N(C)C)ccc1N=Nc1ccc2ncccc2c1,-4.3,-15.0,94.4*,7.4
CCOc1ccc(/C=C/C(=O)c2ccccc2)cc1OC,4.2,6.6,7.0,0.9
Cc1[nH]nc2c1C(=O)CC(C)(C)C2,-8.6,8.4,-15.5,4.4
CCOC(=O)N1CCN(C(=O)CSCc2ccccc2Cl)CC1,8.4,-2.3,99.0*,5.8
O=C(Cn1nnc(-c2ccccc2-n2cnnn2)n1)N1CCCCC1,7.1,4.8,-7.5,2.2
COc1cc(C(=O)NCC(=O)N/N=C/c2ccc(-c3ccc([N+](=O)[O-])cc3)o2)cc(OC)c1OC,7.7,21.5,.,-3.2
Cc1cc(N)n(-c2ccc(S(=O)(=O)c3ccc(C(C)C)cc3)cc2)n1,-11.6,-2.3,-1.9,1.2
O=C(O)CCCC(=O)N1N=C(c2c(-c3ccccc3)c3cc(Cl)ccc3[nH]c2=O)CC1c1cccs1 (stereo not given),17.3,-3.7,86.5*,.
O=C(Nc1ccc(N2CCN(Cc3ccccc3Cl)CC2)cc1)c1cccnc1,-3.3,-11.5,0.1,0.4
COc1cccc(CNc2nc(NC(C)C)nc3ccsc23)c1OC,.,-5.9,.,.
O=C1CCCC2=C1C(c1ccc3c(c1)OCO3)c1c([nH]n(-c3ccccc3)c1=O)N2 (stereo not given),-4.0,0.9,56.3,-0.4
Cc1ccc(NC(=O)CSc2nc(O)cc(=O)n2C)cc1,2.3,0.0,98.8*,0.2
O=C(NCc1ccco1)c1cc(-c2ccccc2)c(N2CCOCC2)s1,7.9,5.1,86.6*,2.9
CCOC(=O)N1CCC(NC(=O)CSCc2nc(-c3ccc(OC)cc3)oc2C)CC1,2.1,1.7,85.6*,0.3
Cc1nc2nc(CCc3ccccc3)nn2c(C)c1Cl,-13.8,6.5,-9.5,2.5
COc1ccc(CCn2c(C)cc(C(=O)CSc3nnc(N)s3)c2C)cc1,17.4,0.1,6.5,-1.2
CC(C)c1ccc(NC(=O)CSc2nc(=O)n(CCN3CCOCC3)c3c2CCC3)cc1,.,-1.1,99.0*,0.4
Nc1c(/C=C2/C=CC(=O)C(O)=C2)c(=O)nc2sc(CC(=O)N3CCCC3)nn12,6.1,-4.1,99.2*,0.4
O=C1Nc2ccccc2N(O)N1c1cc(-c2cccc(Cl)c2)no1,-8.3,-1.2,79.2*,-0.3
NC(=O)SCC(=O)Nc1ccccc1C(=O)O,19.6,4.0,93.6*,0.7
Cc1ccccc1CSCc1ccc(C(=O)NCCCN2CCOCC2)o1,-12.1,9.2,98.1*,-0.5
Oc1cccc(/C=N/N=C/c2cccc(O)c2O)c1O,6.8,-8.7,-2.2,1.3
Cc1c(O)ccc(NS(=O)(=O)c2ccccc2)c1C,12.7,-4.6,98.8*,0.3
Cc1ccc(C(=O)Nn2cnnc2)cc1Cl,7.9,-0.6,80.8*,-0.4
SMILES,UBC9 SUMO inh,Cardio protect,ALR H2O2 inh,NTR1 ag
Cc1cc(/C=N/Nc2nc(N)ncc2[N+](=O)[O-])c(C)n1-c1cccc(C(F)(F)F)c1,-9.6,.,8.8,7.3
CCOC(=O)C1CCN(C(=O)CSc2c3c(nc4ccccc24)CCC3)CC1,5.1,9.0,-6.1,-1.0
COC(=O)/C=C1\SC(=NC(=O)c2ccc(-c3ccccc3)cc2)NC1=O,.,-10.4,1.2,-0.2
COc1cc(NC(=O)c2ccccc2)c(OC)cc1NC(=O)CN1CCN(c2ccccn2)CC1,2.6,50.5*,-17.8,-1.3
COc1ccc(-c2c(C)nn(Cc3ccccc3)c2N)cc1,-13.6,-1.1,96.8*,-1.0
Cn1c(=O)c2cccnc2c(=O)n1C,.,1.3,.,.
CC(=O)c1nnn(-c2nc(N)nc(N(c3ccccc3)c3ccccc3)n2)c1C,-19.4,10.6,-5.6,3.9
O=C1NN(c2cccc(Br)c2)C(=O)/C1=C\c1ccc(O)cc1,-10.2,0.9,97.6*,-1.2
Cc1ccc(-n2c(SCC(N)=O)nc(O)cc2=O)cc1,-18.4,6.6,-0.3,-1.1
C/C(=N\NC(=O)c1cc(-c2ccco2)nc2ccccc12)c1cccnc1,60.1*,-4.6,17.5,-0.4
COc1ccc(C(=O)N2CCCC(Nc3ccc(C)c(C)c3)C2)cc1F (stereo not given),1.1,2.6,95.1*,1.5
COc1cc(-c2nnc(-c3cc(-c4ccccc4)nc4ccccc34)o2)cc(OC)c1OC,.,56.3*,.,.
O=C1c2cccnc2Oc2ccc(Cl)cc2N1Cc1ccc(F)cc1,3.9,63.4*,41.6,0.9
COc1ccc(/C=N/NC(=O)c2cc(C34CC5CC(CC(C5)C3)C4)[nH]n2)cc1OC,-16.2,-1.6,-29.9,10.2
Oc1ccc(C23CCCC2C2(CCCC2)c2ccc(O)cc2O3)c(O)c1 (stereo not given),.,-10.2,89.9*,7.9
O=C(C[n+]1cc(-c2ccc(Cl)cc2)n2c1CCC2)Nc1nc(-c2ccccc2)cs1,4.7,-5.1,93.7*,-0.7
Cc1nnc(SCC(=O)c2c(N)n(C)c(=O)n(C)c2=O)n1Cc1ccccc1,-14.6,2.9,-6.8,0.0
